Among the data in PubChem BioAssay (EPA / NIEHS) are AC50 and outcome values, retold here.

“And” between values parts separate entries of the source, which are not always exact repeats. Equal values may be shown once. The source made the active and inactive calls. The calls were made as follows: active = hit-call score of the fitted dose curve at least 0.9, where 1 is the maximum; inactive = score below 0.9.

Read-out in the experiment: Interleukin 6 (IL6), IL6 (gene 3569)
Description: BSK_BT_xIL6: BioMAP Diversity Plus: BT Assay for Interleukin 6 (IL6) Biomarker Activity (AID 2284228). Conditions: primary human B cells with PBMC. The protocol:
BSK_BT is a cell-based, multiplexed-readout assay that uses B cell and peripheral blood mononuclear cells, a human vascular primary cell co-culture, with measurements taken at 24 hours after chemical dosing in a microplate: 96-well plate.BSK_BT_xIL6 is an assay component measured in the BSK_BT assay. It measures secreted IL-6 related to regulation of gene expression using LumineX xMAP technology.Data from the assay component BSK_BT_xIL6 was analyzed at the endpoint, BSK_BT_xIL6, in the positive analysis fitting direction relative to DMSO as the negative control and baseline of activity. Using a type of cytokine quantitation reporter, gain or loss-of-signal activity can be used to understand protein changes. To generalize the intended target to other relatable targets, this assay endpoint is annotated to the 'cytokine' intended target family, where the subfamily is 'interleukins'.
The levels of cell surface (or secreted, indicated by the prefix "s") biomarker endpoints were measured by ELISA. Overt cytotoxicity to cells in confluent adherent cultures (all systems other than the BT system) was assessed by measuring total protein levels using sulforhodamine B (SRB) staining in parallel cultures at the time of biomarker measurements, indicated as SRB endpoints. For proliferation assays for adherent cell types, individual cell types are cultured at sub-confluence and relative cell numbers quantified by SRB staining at time points optimized for each system (48 h: 3C and CASM3C systems; 72 h: BT and HDF3CGF systems; 96 h: SAg system). SRB was performed by staining cells with 0.1% SRB after fixation with 10% TCA and reading wells at 560 nm.Viability and proliferation of PBMC (T cells) was quantified by Alamar Blue reduction for the SAg and BT systems. For PBMC viability (referred to as PBMC Cytotoxicity within the assay endpoint names), cells were plated (75,000/well in a 96-well plate) and then chemical samples added for 1 h before addition of activators, SEB and TSST-1 (20 ng/mL final concentration each). Cells were incubated for 90 h. Then, Alamar Blue (20 uL/well) (Invitrogen, Cat DAL1100) was added for 6 h, and the plates were read with a fluorescence microplate reader at 546/580 nm (excitation/emission). For PBMC proliferation, cells were plated and activated as above but incubated for only 16 h prior to addition of Alamar Blue. Plates were read after 6 h.
Turning to `CC1=NN(c2ccccc2)C(=O)C1`, the AC50 (in general, the midpoint of the concentration-response curve, whichever way the signal moves) is 3.91 µM (active).
As for `O=S(=O)(O)C(F)(F)C(F)(F)C(F)(F)C(F)(F)C(F)(F)C(F)(F)C(F)(F)C(F)(F)C(F)(F)C(F)(F)F`, the outcome was inactive.
Turning to `Clc1ccc(Nc2nnc(Cc3ccncc3)c3ccccc23)cc1`, the AC50 is 8.4 µM (active).
With `COC1=CC(=O)C[C@@H](C)[C@]12Oc1c(Cl)c(OC)cc(OC)c1C2=O`, the result was inactive.
On to `CC(C)(C)c1ccc(O)c(O)c1`, for which the AC50 was 25.3 µM (active).
Still for that read-out and setting: next, `CCCCCCCCCCCCCCCCCC[N+](C)(C)Cc1ccccc1`: 6.37 µM (active).
With `CN(Cc1cnc2nc(N)nc(N)c2n1)c1ccc(C(=O)N[C@@H](CCC(=O)O)C(=O)O)cc1`, the result was inactive.
Regarding `C=CC(=O)OCCC(F)(F)C(F)(F)C(F)(F)C(F)(F)C(F)(F)C(F)(F)C(F)(F)C(F)(F)F`, the outcome was inactive.
On the same count and under the same terms, next, `CN(CCO)S(=O)(=O)C(F)(F)C(F)(F)C(F)(F)C(F)(F)C(F)(F)C(F)(F)C(F)(F)C(F)(F)F`: “inactive”.
As to `O=C(NCc1ncc(C(F)(F)F)cc1Cl)c1c(Cl)cccc1Cl`, the AC50 was 20 µM (active).
In the case of `O=C(O)C(F)(F)OC(F)(F)C(F)(F)OC(F)(F)C(F)(F)OC(F)(F)C(F)(F)C(F)(F)C(F)(F)F`, the AC50 was 43.1 µM (active) and 52.8 µM (active).
Turning to `O=C(NO)c1ccccc1`, the AC50 was 4.24 µM (active).
Still for that read-out and setting: next, `O=C(CC(=O)C(F)(F)C(F)(F)C(F)(F)F)c1cccs1`: 29.8 µM (active) and 22.1 µM (active).
As to `O=C(O)CCC(F)(F)C(F)(F)C(F)(F)C(F)(F)C(F)(F)C(F)(F)F`, the outcome was inactive.
Turning to `C=COC(=O)C(C)(C)CCCCCC`, the result was inactive.
On to `NC(=NCCCCCCN=C(N)/N=C(\N)Nc1ccc(Cl)cc1)/N=C(\N)Nc1ccc(Cl)cc1`, for which the AC50 is 8.83 µM (active).
Regarding `O=P(O)(O)CCC(F)(F)C(F)(F)C(F)(F)C(F)(F)C(F)(F)C(F)(F)C(F)(F)C(F)(F)F`, the result was inactive.
Consider `Cc1ccc(N=Nc2c(O)ccc3ccccc23)c(C)c1`, for which the outcome was inactive.
As to `Oc1cc2ccccc2cc1O`, the outcome was inactive.
For `O=C1OC2(c3ccccc31)c1cc(I)c(O)c(I)c1Oc1c2cc(I)c(O)c1I`, the outcome was inactive.
`C=CC(C)(CCC=C(C)C)OC(C)=O` (stereo not drawn): the outcome was inactive.
Consider `CCCCCc1ccc(O)cc1`, for which the outcome was inactive.
For the molecule `O=C(O)CCC(F)(F)C(F)(F)C(F)(F)C(F)(F)C(F)(F)F`, the outcome was inactive.
Take `C=CC(=C)CC/C=C(\C)CCC=C(C)C`: the outcome was inactive.
Consider `COCN(COC)c1nc(N(COC)COC)nc(N(COC)COC)n1`, for which the result was inactive.
For the molecule `O=C1c2ccc(O)c(O)c2C(=O)c2c(O)ccc(O)c21`, the outcome was inactive.
`CN(C)c1ccc(C(=C2C=CC(=[N+](C)C)C=C2)c2ccccc2)cc1`: the AC50 was 1.13 µM (active).
For `CC[N+](CC)(CC)Cc1ccccc1`, the outcome was inactive.
With `COc1cccc(O)c1`, the outcome was inactive.
Turning to `COc1cc(OC)nc(NC(=O)NS(=O)(=O)Nc2ccccc2C(=O)N(C)C)n1`, the result was inactive.
In the case of `CCCCC(CC)C(=O)OCCOCCOCCOCCOC(=O)C(CC)CCCC` (stereo not drawn), the AC50 is 0.016 µM (active).
`CCOC(=O)CN[C@@H](C(=O)N1CC[C@H]1C(=O)NCc1ccc(/C(N)=N/O)cc1)C1CCCCC1`: the outcome was inactive.
For `OCC(F)(F)C(F)(F)C(F)(F)C(F)(F)C(F)(F)C(F)(F)C(F)(F)C(F)(F)C(F)(F)C(F)(F)C(F)(F)F`, the result was inactive.
In the case of `OCCN1CN(CCO)CN(CCO)C1`, the AC50 was 33.6 µM (active).
As to `O=P(O)(O)CCC(F)(F)C(F)(F)C(F)(F)C(F)(F)C(F)(F)C(F)(F)F`, the result was inactive.
Take `Cc1cccc2c1ccc1ccccc12`: the AC50 was 0.157 µM (active).
For `Cc1ccc(C(=O)c2ccccc2)cc1`, the result was inactive.
As to `C[C@]12CC[C@@H]3c4ccc(O)cc4CC[C@H]3[C@@H]1C[C@@H](O)[C@@H]2O`, the outcome was inactive.
